# Compound activity deposited in PubChem by National Center for Advancing Translational Sciences (NCATS).
# Sampled rows, rich in hits. Any-hit rate of the full collection: about 8%.
# Lassa entry inh: blocks Lassa virus binding to or entry into cells | Lassa virus pseudotype entry inhibition, cell reporter | Potency, µM (top dose mostly 37.9 µM), without a hit: top-dose activity change, negative = inhibition, most hits filed as inhibitors | AID 540256 | 1.2% of 300,000 active; calls by dose curve; tested in HEK293 cells; further: potency means the concentration at half of the fitted maximal effect; on the % scale 0 is the no-effect control and ±100 the full control effect; nearly all actives have a fitted effect of over 50% in size
# MARV entry inh: inhibitors of Marburg virus binding or cell entry; Marburg virus pseudotyped entry inhibition, cell reporter; Potency, µM (titrated, usually from 37.8 µM), for inactives: at the top dose activity change, negative = inhibition, hits mostly inhibitors; 1.8% of 300,000 active; calls by dose curve; tested in HEK293 cells; further: potency means the concentration at half of the fitted maximal effect; on the % scale 0 is the no-effect control and ±100 the full control effect
# HCV inh: blocks hepatitis C virus. 3.4% of 340,000 active. AID 651820. Potency, µM (titrated, usually from 41.8 µM), for inactives: at the top dose activity change, negative = inhibition, hits mostly inhibitors. Huh7.5.1 HCVcc-Cre infection, luciferase reporter, 44 h; active means well fitted inhibition curve with a large enough effect; inconclusive means small, poorly fitted or top-dose-only effect, or another doubt; inactive means no such curve, though single readings can be large or run the other way; further: potency means the concentration at half of the fitted maximal effect; on the % scale 0 is the no-effect control and ±100 the full control effect
#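 Infectious HCVcc-Cre (~0.5 moi) was added to cells just after compound, with cells seeded 4 h earlier at 1,000 per well. Luciferase activity after 44 h culture reported infection; substrate was incubated 15 min at room temperature before reading.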
# SARS PLP yeast: blocks SARS-CoV papain-like protease in a yeast assay; S. cerevisiae expressing SARS-CoV PLpro, growth rescue; Potency, µM (doses to about 32.9 µM), inactives show at the highest dose activity, positive = growth rescue, actives largely listed as activators; 0.19% of 330,000 active; calls by dose curve; further: potency means the concentration at half of the fitted maximal effect; 0% is about no effect; nearly all actives have a fitted effect of over 55% in size
# FMDV antiviral: blocks foot and mouth disease virus. FMDV antiviral cell-based qHTS. Potency, µM (highest dose often 57.9 µM), for inactives: top-dose activity change, negative = inhibition, hits mostly inhibitors. 1.2% of 410,000 active. AID 1159524; calls by dose curve; tested in HEK293T cells; further: read-out not given here; potency means the concentration at half of the fitted maximal effect; on the % scale 0 is the no-effect control and ±100 the full control effect; nearly all actives have a fitted effect of over 45% in size
# HCMV antiviral: blocks human cytomegalovirus replication | HFF cells, HCMV-luciferase reporter, 72 h; active compounds read low | activity change, negative = inhibition, % at 57.5 µM | 4.5% of 410,000 active | AID 1259415; in the data active means activity change below about -60%; inconclusive means no clear call, values can overlap the other calls; inactive means above about -39%; further: on the % scale 0 is the no-effect control and ±100 the full control effect
#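 Compounds were evaluated in HFFs infected with an HCMV luciferase reporter virus (MOI 1 PFU/cell). Luciferase in lysates collected 72 h post infection served as the replication measure.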
# * marks the source's active call; other numbers are inactive results; ? = inconclusive; . = no result shown; ! = a repeat was not active; [ ] = dose if it differs, or a comment.
SMILES,Lassa entry inh,MARV entry inh,HCV inh,SARS PLP yeast,FMDV antiviral,HCMV antiviral
O=C(N/N=C/c1ccc(O)cc1)c1cc(-c2ccccc2)nc2ccccc12,.,.,-14.1%,1.0%,16.8%,-76.5*
CC(C)CCNCC(O)CON=C1c2ccccc2-c2ccccc21 (stereo unspecified),.,.,8.91µM*,-5.8%,-10.0%,-72.1*
CCOc1cc(/C=N\NC(=O)c2ccc(NC(=O)CC)cc2)ccc1OC(=O)c1ccccc1,23.1µM*,?,10.9%,2.7%,17.3%,?
CCOc1ccc(/C=C/c2nc(C#N)c(N3CCCCCC3)o2)cc1,23.9%[46.1 µM],13.4%[46.1 µM],.,.,-20.4%,?
O=C1CC[C@@H](CN(Cc2cccnc2)C2CCN(c3ccc(NC(=O)c4cnccn4)cc3)CC2)N1,.,.,.,.,24.8%,.
CC(C)(C)c1ccc(-c2noc(CCC(=O)NCC3CCCO3)n2)cc1 (stereo unspecified),?,?,?,-9.3%,-20.6%,-72.3*
COc1cc(-c2cc(OC)c3c(C)oc(C)c3c(=O)c2)ccc1OC(=O)c1ccc(C)cc1,9.4%[46.1 µM],?,.,.,?,12.1
COc1ccc(Nc2nc(-c3cccs3)cs2)c(OC)c1,26.7%,11.2%,10µM*,-10.5%,48.6%,156.2
CCOCCCn1c(=N)c(C(=O)NCc2ccc3c(c2)OCO3)cc2c(=O)n3cccc(C)c3nc21,?,5.17µM*,0.9%,5.6%,-14.8%,?
CSc1ncccc1C(=O)NCCN1Cc2ccccc2OC(c2ccccc2F)C1 (stereo unspecified),.,.,.,.,7.3%,.
CC(C)CCSc1nnc2n(-c3ccccc3)c(=O)c3c4c(sc3n12)CC(C)CC4 (stereo unspecified),?,.,.,.,-17.7%,-14.9
COCCCNC(=O)c1sc2nc(C)c(C(=O)Nc3ccc(Cl)cc3)c(-c3ccc(Br)cc3)c2c1N,1.2%[46.1 µM],?,.,.,-16.1%,-76.5*
OCCN1CCOCCN(CCO)CCOCC1,20.5%,?,-2.0%,12.2%,-17.9%,-92.1*
CCCCN(CC)CCCNC(=O)c1cn(CC)c2ccc(S(=O)(=O)N3CCc4ccccc4C3)cc2c1=O,?,?,?,-1.9%,0.0%,-60.0*!
O=[N+]([O-])c1cccc(-c2ccc(/C=N/Nc3nc(N4CCCCC4)nc(N4CCCCC4)n3)o2)c1,?,?,11.2µM*,-0.9%,-17.5%,-6.4
COc1ccc2c(c1)[C@@H](NC(=O)C(F)(F)F)C1CCCCC21c1ccccc1 (stereo partly specified),.,-4.1%[14.2 µM],.,.,.,.
O=C(Nc1cc(C(F)(F)F)ccc1Cl)c1ccncc1,9.1%,-36.8%,6.1%,-5.7%,-20.2%,?
O=C(Nc1ccc(N2CCCC2)cc1)c1ccccc1F,-26.1%,?,?,-1.0%,21.4%,30.0
Fc1ccc(-c2nc3n(n2)Cc2ccccc2-3)cc1,12.6µM*,?,?,-12.8%,-58.8%,149.9
O=C(Nc1nccs1)c1csc([C@H]2C[C@H](O)[C@@H](CO)O2)n1,.,.,.,.,33.7%,63.4
COc1ccc(CNCC(O)(c2ccccc2)c2ccc(F)cc2)cc1OC (stereo unspecified),?,2.82µM*,10µM*,-1.2%,?,?
COc1cccc2c1C(=O)c1c(O)c3c(c(O)c1C2=O)C[C@@](O)(C(=O)CO)C[C@@H]3O[C@H]1C[C@H](N)[C@H](OC2CCCCO2)[C@H](C)O1 (stereo partly specified),1.12µM*,1.25µM*,.,.,.,.
Cc1ccc(S(=O)(=O)N(C)CC(O)Cn2c3ccccc3c3ccccc32)cc1 (stereo unspecified),5.0%,-17.2%,-19.6%,-21.8%,-12.8%,-8.6
COc1ccc(N2CCN(c3c4c(nc5nncn35)CCC4)CC2)cc1,0.5%[46.1 µM],?,.,.,?,-70.4*
COc1ccc(-c2cc(C(F)(F)F)n3nc(C(N)=O)cc3n2)cc1,.,.,.,.,-26.1%,-25.9
Nc1ncnc2c1[nH]c(=O)n2C1OC(CO)C(O)C1O (stereo unspecified),.,.,.,.,-2.7%,.
CCOc1ccc(CCNC(=O)C2Cc3ccccc3N2C(=O)CC)cc1 (stereo unspecified),7.1%[46.1 µM],.,.,.,-17.7%,4.0
COc1ccc(Cl)cc1NC(=O)CN(c1cccc(C)c1C)S(=O)(=O)c1ccccc1,3.4%[46.1 µM],-24.1%[46.1 µM],.,.,-15.6%,-62.4*
Cc1cc(N2CCN(C)CC2)nc2ccc(NC(=O)c3ccc(C(C)(C)C)cc3)cc12,4.8%[46.1 µM],?,.,.,?,-106.2*
Cc1nc(CC(=O)Nc2nc(-c3ccccc3)cs2)cs1,?,-25.2%[46.1 µM],?,-4.8%,-2.2%,-73.3*
